# From PubChem BioAssay AID2012 (Sanford-Burnham Center for Chemical Genomics, 2009)
# In all, about 290,000 compounds went through this assay and about 2,700 (0.93%) were called active. The rule behind the calls is not given here. Shown is part of a subset that was picked to be rich in actives.
# Molecular target: Eukaryotic translation initiation factor 4H (Homo sapiens) (UniProt Q15056)
# Test: eIF4H binding inhibition – biochemical, uHTS, fluorescence polarization, translation initiation inhibitor project, primary screen (AID 2012);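 note: calls also rest on retests at 20 µM and on dose response follow-up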
# Settings: eIF4H fluorescence polarization binding assay, stronger effect = higher value
SMILES,inhibition (at 35 µM),"inhibition (confirmation average, at 20 µM) [%]"
Cc1ccc2nc3c(cc(C(=O)NCCc4ccccc4)c(=N)n3CC3CCCO3)c(=O)n2c1 (centres undefined),94.7% (active),–
C=CCn1c(=S)[nH]c2scc(-c3ccco3)c2c1=O,94.1% (active),–
COCCCn1c2nc3ccccc3nc2c2c(=O)n(Cc3ccc(Cl)cc3)c(C)nc21,-0.3% (inactive),–
CN(C(=O)CCNC(=O)Cn1ccc2ccccc2c1=O)c1ccc(Br)cc1,1.5% (inactive),–
COc1ccccc1OCc1ccc(C(=O)N2CCN(C)CC2)o1,0.9% (inactive),–
Fc1ccccc1N=C1Nc2cccc3cccc1c23,-3.8% (inactive),–
CCOc1cnc(C(=O)NNC(=O)c2ccccc2Br)o1,85.7% (active),95
Cc1cc2ccccn2c1C(=O)c1cccc(F)c1,-9.7% (inactive),–
C=CCNC(=O)CSc1nc2scc(-c3ccco3)c2c(=O)n1CC=C,49.9% (inactive),–
CCC(C(=O)NC1CCCC1)N(C(=O)Cn1nnc(-c2ccc(C)o2)n1)c1ccc(OC)c(OC)c1 (centres undefined),5.7% (inactive),–
CC(=O)c1cccc(NC(=O)C2CCN(C(=O)c3ccccc3Cl)CC2)c1,3.5% (inactive),–
CC(=O)NCCNC(=O)c1cc(-c2cccc3ccccc23)nc2ccccc12,0.8% (inactive),–
Cc1cccc(NC(=O)c2sc3nc4c(c(-c5ccco5)c3c2N)CCC4)c1,82.9% (active),90.9
Cc1ccc(S(=O)(=O)N2CCC(Oc3ccc(-n4cnnn4)cc3)CC2)cc1,1.6% (inactive),–
CC(c1ccccn1)N(C)C(=O)c1ccc2nc(Cc3cccc(Cl)c3)oc2c1 (centres undefined),-0.5% (inactive),–
COc1ccc2[nH]c(=O)c(-c3noc(-c4ccc(F)cc4)n3)cc2c1,3.8% (inactive),–
Cc1ccc(NC(=O)CCN2C(=O)c3ccccc3C2=O)cc1C,-6.5% (inactive),–
COc1ccc(/C=C2\SC(=S)N(CCCC(=O)NC3CCCC3)C2=O)cc1OC,48.7% (inactive),–
O=C(c1ccc(S(=O)(=O)N2CCOCC2)cc1)N1CCN(c2ccccc2)CC1,-4.2% (inactive),–
Cc1ccc(CNC(=O)C(=O)c2cn(CC(=O)N3CCOCC3)c3ccccc23)cc1,-6.1% (inactive),–
Cc1c(C(C)(C)O)[nH]c2ccc(C#N)cc12,2.9% (inactive),–
Cc1ccc(C)c(N2CCN(C(=O)CCCCCn3c(=S)[nH]c4ccc(N5CCOCC5)cc4c3=O)CC2)c1,1.4% (inactive),–
Cc1cccn2c(=O)c3cc(C(=O)NCC4CCCO4)c(=N)n(Cc4ccc(F)cc4)c3nc12 (centres undefined),-14.9% (inactive),–

SMILES,inhibition (at 35 µM),"inhibition (confirmation average, at 20 µM) [%]"
CCc1cccc(C)c1NC(=O)CSc1nnc(-c2ccco2)n1N,6.1% (inactive),–
O=c1c(-c2cccc(Cl)c2)c[nH]n1-c1ccccc1,4.3% (inactive),–
Cc1cccc(-c2nc3ccc(C(=O)NCCN4CCN(C)CC4)cc3nc2-c2cccc(C)c2)c1,-1.5% (inactive),–
CCOc1ccc(-n2cnnn2)cc1S(=O)(=O)N1CCC(C)CC1C (centres undefined),3.6% (active),90.8
CC(=O)c1cnc(SCC(=O)O)nc1C,-2.4% (active),82.3
CC(C)(C)C(=O)OCc1nc(-c2ccc(O)c(O)c2)cs1,1.2% (inactive),–
NC(=O)c1c(NC(=O)CSc2nnc(-c3ccco3)n2N)sc2c1CCCC2,65.9% (active),96.5
CCOC(=O)C1=C(C)NC(=S)NC1c1cccs1 (centres undefined),-5% (inactive),–
COc1ccc(CNC(=O)C(Cc2ccccc2)n2cccc2)cc1 (centres undefined),1.8% (inactive),–
COc1ccc2[nH]c(=O)c(C3c4cc(OC)c(OC)cc4CCN3C(=O)c3ccco3)cc2c1 (centres undefined),-6.8% (inactive),–
CC(=O)Nc1ccc(N2C(=O)C3C4C=CC(CC4)C3C2=O)cc1 (centres undefined),-5.9% (inactive),–
O=C(Nc1ncc([N+](=O)[O-])s1)C1COc2ccccc2O1 (centres undefined),-6.7% (inactive),–
O=C1CC(NNc2ccccc2)C(=O)N1c1cccc(Cl)c1 (centres undefined),-1.9% (inactive),–
CCOC(=O)CC1(NC(=O)c2cc(COc3cncc(Cl)c3)on2)CCCCC1,-10.4% (inactive),–
O=C(CCCN1C(=O)/C(=C\c2ccco2)SC1=S)Nc1cccc2ccccc12,91.9% (inactive),-11.3
COc1ccc(OCc2cc(C(=O)NCC3(C)COC3)no2)c(Cl)c1,-2.3% (inactive),–
O=C(O)CCn1c(Cc2ccccc2)nc2ccccc21,0.7% (inactive),–
O=C(NC(=S)Nc1ccc(S(=O)(=O)N2CCOCC2)cc1)c1ccccc1[N+](=O)[O-],6.8% (inactive),–
COc1ccc(Cl)cc1CSc1ncn[nH]1,-9.7% (inactive),–
Cc1ccc(CN2CCN(c3ncccn3)CC2)c(C)c1,17.4% (inactive),–
COc1cccc(C2Nc3cccc4cccc(c34)N2)c1,59.9% (active),98.5
O=[N+]([O-])c1ccccc1/C=C/CN1CCCC(CO)C1 (centres undefined),-4.3% (inactive),–
O=C(NC1CCCC1)C(c1ccc(Cl)cc1)N(C(=O)c1csnn1)C1CC1 (centres undefined),-6.1% (inactive),–

SMILES,inhibition (at 35 µM),"inhibition (confirmation average, at 20 µM) [%]"
COc1ccc(-c2cc(C(=O)N(C)Cc3ccc(OC)c(OC)c3OC)c3ccccc3n2)cc1OC,10.7% (inactive),–
O=C(O)CCC(=O)Nc1ccc(OCC2CCCO2)cc1 (centres undefined),2.6% (inactive),–
O=c1[nH]c(=S)[nH]c2[nH]c(=S)[nH]c12,88.2% (active),–
O=C(CCc1nnc2ccc(NCc3ccco3)nn12)Nc1cc(F)ccc1F,75.2% (active),75.7
O=c1ccn(Cc2ccccc2Cl)cc1,-2.8% (inactive),–
COc1ccc(NS(=O)(=O)c2ccc(N3CCOCC3)c(NC(=O)c3ccccc3Br)c2)cc1,-4.7% (inactive),–
CC[C@]1(c2ccccc2OC)C(=O)N(C(=O)OC)N1C(=O)OC,2.4% (inactive),–
COC(=O)[C@@H]1CCCN1C(=O)c1cc(COc2cccc3cccnc23)on1,4.3% (inactive),–
COc1ccccc1NC(=O)N1CCCC1C(=O)NCc1cccs1 (centres undefined),-15.4% (inactive),–
CC(C)c1ccc(OCC(O)CN2CCN(c3ccccn3)CC2)cc1 (centres undefined),-9.3% (inactive),–
CN(CC(=O)Nc1c(Cl)cccc1Cl)C(=O)CNC(=O)C1CCCCC1,-8.8% (inactive),–
COc1cccc(C(=O)Nc2nnc(S(=O)(=O)N3CCOCC3)s2)c1,-15.7% (inactive),–
CN(C(=O)COC(=O)c1cc(-c2ccco2)nc2ccccc12)C1CCS(=O)(=O)C1 (centres undefined),87.9% (active),–
Cc1cccnc1NC(=O)Cn1c(=O)oc2ccccc21,4.8% (inactive),–
O=C(O)Cn1c(Cc2ccccc2)nc2ccccc21,-6.9% (inactive),–
COc1ccccc1N1CCN(S(=O)(=O)c2ccc(Cl)cc2)CC1,-8.3% (inactive),–
CC1CN(C(=O)c2ccccc2NS(=O)(=O)c2cccc([N+](=O)[O-])c2)CC(C)O1 (centres undefined),-0.3% (active),95.9
FC(F)(F)C1CCCN(c2nsc3ccccc23)C1 (centres undefined),-3.8% (inactive),–
Cc1ccc(S(=O)(=O)N(CC(=O)Nc2cccnc2)c2ccc(Br)cc2)cc1,2% (inactive),–
COc1ccc(Br)cc1/C=N/NC(=O)c1cccc(S(=O)(=O)N2CCOCC2)c1,-3.8% (inactive),–
CCC(CC)C(=O)N1CCN(c2cccc(C)c2C)CC1,-9.8% (inactive),–
CCOC(=O)c1c(C)[nH]c(C2=NNC(=NC(C)COC)SC2)c1C (centres undefined),-1.8% (active),93.1
COc1ccc(-c2nonc2NC(=O)c2oc3ccc(F)cc3c2C)cc1OC,-3.8% (inactive),–

SMILES,inhibition (at 35 µM),"inhibition (confirmation average, at 20 µM) [%]"
Cc1nc(N2CCOCC2)sc1C(=O)NN,0.1% (inactive),–
O=C(/C=C/c1ccco1)NC(=S)N1CCCCC1,5.7% (inactive),–
CCOc1ccc(S(=O)(=O)Nc2ccc(OC)nc2)cc1,-8.8% (inactive),–
COc1ccc(NS(=O)(=O)c2cc(NC(=O)C3CCCCC3)ccc2N2CCOCC2)cc1,13.7% (active),81.1
Cc1ccc(C)c(S(=O)(=O)N2CCN(C(=O)Nc3ccccc3)CC2)c1,4.3% (inactive),–
Cc1ccc(Cl)c(OCC(=O)N2CCc3ccccc3C2)c1,-9.4% (inactive),–
O=C(CSc1ccc(-c2ccccn2)nn1)Nc1ccccc1,-8.7% (inactive),–
Cc1nn(C)cc1S(=O)(=O)N1CCN(c2ccc(F)cc2)CC1,1% (inactive),–
Cc1c(C)c(C)c2[nH]c(=S)[nH]c2c1C,-4.2% (inactive),–
CCSc1nnc(NC(=O)c2ccc(C)cc2)s1,-9.1% (inactive),–
COc1ccccc1CNC(=O)COc1ccc(C)nc1[N+](=O)[O-],-3.5% (inactive),–
CCOc1ccc(N(C)Cc2cc(=O)oc3ccc(OC)cc23)cc1,4.8% (inactive),–
Cn1c(N)cc(-c2ccc(F)cc2)c(C#N)c1=O,-11% (active),108
CCOc1ccc(-c2n[nH]c(=S)n2/N=C/c2cc3c(cc2[N+](=O)[O-])OCO3)cc1,86.2% (active),80.4
O=C(NCCCn1ccnc1)C(=O)NCC1OCCN1S(=O)(=O)c1cc(F)ccc1F (centres undefined),86.5% (active),–
COc1ccc(C2NC(=O)c3ccccc3N2)cc1 (centres undefined),7.1% (inactive),–
COc1ccccc1C(=O)N/C(=C/c1ccc2c(c1)OCO2)C(=O)Nc1cccc(C(=O)O)c1,-11.5% (inactive),–
COc1cccc(NC(=O)C(=O)c2cn(CC(=O)N3CCOCC3)c3ccccc23)c1,-12.2% (inactive),–
COc1ccc(Cl)cc1NC(=O)CCS(=O)(=O)c1cc2c(cc1C)NC(=O)CO2,3.9% (inactive),–
Fc1cccc(Cl)c1CSc1ccc(-c2ccco2)nn1,49.1% (inactive),–
Cc1ccc(C)c(C(C)NC(=O)C2CCCO2)c1 (centres undefined),92.8% (active),–
CCCSc1nc(NCc2ccco2)c2c3c(sc2n1)COC(C)(CC)C3 (centres undefined),4.7% (inactive),–
